# Source: PubChem BioAssay AID463173 (ICCB-Longwood Screening Facility, Harvard Medical School, 2010)
# Screen size: about 52,000 compounds; about 1,700 (3.3%) were called active. Rule as the data show it: active = survival mostly below about 52% (no sharp cut-off); inactive = mostly above about 56%. Shown is part of a subset that was picked to be rich in actives.
# Test system: Wild type
# Test: growth inhibition of S. aureus wild type versus tarO mutant, primary screen, teichoic acid synthesis inhibitors, RN4220, OD600 (AID 463173)
# Conditions: S. aureus RN4220 wild type/DeltatarO growth, OD600, 18 h, stronger effect = lower value, screened at 18.75 µg/mL (by protocol)
row,Compound,survival
1,C/C(=N\NC(N)N)C1CCCCCCCCCCC1,-1% (active)
2,COC(=O)c1cc2sc(C)cc2n1Cc1ccc(F)cc1Cl,65% (inactive)
3,Cc1cccc(C(=O)Nc2sc3c(c2C(=O)Nc2ccccc2)CCC3)c1,67% (inactive)
4,COc1ccc(CNC(=O)C(Cc2ccccc2)NS(=O)(=O)c2ccc3c(c2)CCN3C(C)=O)cc1 (centres undefined),127% (inactive)
5,Fc1cc(Br)ccc1Nc1c2c(nc3nc(-c4cccs4)nn13)CCCC2,0% (active)
6,Cc1cccc(NC(=O)NCCn2c(=O)oc3ccc(C)cc32)c1,88% (inactive)
7,COCCCNC(=O)c1ccc(Cn2c(=O)c3ccccc3n(CC(=O)Nc3c(C)cccc3C)c2=O)cc1,83% (inactive)
8,COC(=O)c1ccc(NC(=O)CSc2cn(CC(=O)N3CCCCC3)c3ccccc23)cc1,89% (inactive)
9,COc1ccc(NC(=O)C(Cc2ccccc2)n2cccc2)c(OC)c1 (centres undefined),78% (inactive)
10,CNC(=O)C1CCC(Cn2c(=O)c3sccc3n(CC(=O)N3CCCC3)c2=O)CC1 (centres undefined),77% (inactive)
11,COc1ccc(CCNS(=O)(=O)c2ccc(F)c(C(=O)Nc3ccc(Cl)cc3)c2)cc1OC,126% (inactive)
12,Cc1[nH]c(=O)[nH]c(=O)c1/C=N\NC(=O)c1cc2ccccc2o1,111% (inactive)
13,Fc1ccc(-c2nc(Nc3cccc(C(F)(F)F)c3)nc3c2COc2ccccc2-3)cc1,56% (inactive)
14,COc1cccc(NC(=O)c2c(C)nn(-c3cccc(C)c3)c2-n2cccc2)c1,0% (active)
15,O=C(NCc1ccccc1)c1nc(S(=O)(=O)Cc2ccc(F)cc2)ncc1Cl,-5% (active)
16,Cc1ccc(C)c(NC(=O)CCn2nc(C)c3c(C)n(-c4ccccc4)nc3c2=O)c1,10% (active)
17,O=C(CNS(=O)(=O)c1ccc(Cl)cc1)NC1CCCC1,103% (inactive)
18,O=C(NC1CCCCC1)c1cc2c(Cl)nc3ccccc3c2s1,77% (inactive)
19,COc1ccc(-n2nc(C(=O)N3CCN(c4ccccc4OC)CC3)c3c4ccccc4n(C)c3c2=O)cc1,80% (inactive)
20,CCS(=O)(=O)Nc1ccc(-c2cn3c(C)csc3n2)cc1,78% (inactive)
21,CC1=Nc2ccccc2N=C(C)C1,115% (inactive)
22,Cc1ccc(NC(=O)c2cc(S(=O)(=O)NCCC3=CCCCC3)ccc2F)cc1F,82% (inactive)
23,COc1ccc(NC(=O)CN2CCCN(Cc3ccc(Cl)cc3)S2(=O)=O)cc1Cl,67% (inactive)

row,Compound,survival
1,Clc1cccc(CSc2nnc(C3CCNCC3)o2)c1,109% (inactive)
2,COc1ccccc1OCCCn1c(C2CC(=O)N(c3ccccc3Cl)C2)nc2ccccc21 (centres undefined),93% (inactive)
3,CCOc1ccc(/C=C/c2nc(C#N)c(N3CCN(c4ccc(OC)cc4)CC3)o2)cc1,84% (inactive)
4,O=C(NCCO)C(=O)NCC(c1ccc2c(c1)OCO2)N1CCOCC1 (centres undefined),59% (inactive)
5,CCN(CCCNC(=O)Cn1ncc2c([nH]c3ccc(C)cc32)c1=O)Cc1ccccc1,55% (inactive)
6,CCC(Oc1ccccc1F)C(=O)N1CCC(c2nc3ccccc3s2)CC1 (centres undefined),-3% (active)
7,Cc1cc(C)cc(Nc2cc(C(=O)NCc3ccccc3)c3ccccc3n2)c1,139% (inactive)
8,Cc1nn(C(=O)c2ccc(Cl)cc2)c(C)c1Sc1ccc(Cl)cc1,40% (inactive)
9,CCOc1ccc(NC(=O)CN2C(=O)c3ccccc3Sc3ccc(C(=O)OC)cc32)cc1,81% (inactive)
10,COc1cccc(CNC(=O)c2cc(-c3ccc(Cl)cc3)n[nH]2)c1,136% (inactive)
11,COc1cc(OC)c(NC(=O)Nc2cccc(OCc3cc(=O)n4ccccc4n3)c2)cc1Cl,87% (inactive)
12,COCCCNC(=O)C(=O)NCC(c1ccc2c(c1)OCO2)N1CCOCC1 (centres undefined),87% (inactive)
13,COc1ccc(C(=O)c2oc3ccccc3c2NC(=O)c2cc(=O)c3ccc(C)cc3o2)cc1Cl,87% (inactive)
14,O=C(O)c1ccc2c(c1)C(=O)NC2=O,113% (inactive)
15,Cc1nc2nc(SCC(=O)NCc3ccccc3)nn2c(C)c1Cc1ccccc1,0% (active)
16,Cc1nc(-c2ccc(S(=O)(=O)NCc3ccc(F)cc3)cc2)co1,68% (inactive)
17,CCCCc1c(C)nc2c(-c3ccc(OC)cc3)c(C)[nH]n2c1=O,12% (active)
18,CCOC(=O)C1CCN(C(=O)CSc2c3c(nc4ccc(Cl)cc24)CCCC3)CC1,56% (inactive)
19,O=C(Cn1c(=O)n(-c2ccccc2)c(=O)c2c3c(sc21)CCC3)c1ccc(Br)cc1,87% (inactive)
20,Cc1cccc(C2C=C(c3ccc(C)c(C)c3)Nc3nnnn32)c1 (centres undefined),1% (active)
21,COC(=O)c1c(-c2cccs2)csc1NC(=O)c1cc(OC)c(OC)c(OC)c1,76% (inactive)
22,Cc1ccc(CNC(=O)Cc2c(C(=O)O)c(C)cn2C)cc1,85% (inactive)
23,O=C(Cn1nnc2sc3c(c2c1=O)CCCC3)Nc1ccc(F)c(Cl)c1,33% (inactive)

row,Compound,survival
1,O=C(NCCc1ccc(F)cc1)C(=O)NCC(c1ccco1)S(=O)(=O)c1cccs1 (centres undefined),53% (inactive)
2,Cc1cccc(-c2nc(CSCC(=O)NCCc3ccc(Cl)cc3)c(C)o2)c1,-3% (active)
3,COc1cccc(N2CC(NC(=O)COc3ccc4ccccc4c3)CC2=O)c1 (centres undefined),94% (inactive)
4,COc1cc(OC)c(Nc2nc3ccccc3c3nncn23)cc1Cl,136% (inactive)
5,COc1ccc(-c2cn3c(n2)sc2cc(C(=O)NC4CCCc5ccccc54)ccc23)cc1 (centres undefined),78% (inactive)
6,CCOc1ccc(NC(=O)Cn2nnc(C(=O)NCc3cccs3)c2N)cc1,97% (inactive)
7,CC(C)Sc1nc2sc3c(c2c(=O)n1Cc1ccccc1)CCCC3,5% (active)
8,CCn1c(SCCOc2ccccc2F)nc2ccccc21,-1% (active)
9,COc1ccc(S(=O)(=O)c2cnc3ccc(Cl)cc3c2N2CCCCC2C)cc1 (centres undefined),23% (inactive)
10,Cc1ccc(NC(=O)CC(c2ccc(F)cc2)N2Cc3ccccc3C2=O)cc1C (centres undefined),88% (inactive)
11,COc1ccc(NC(=O)c2cc3c(=O)n(Cc4ccco4)ccc3nc2C)c(OC)c1,88% (inactive)
12,CC1CCN(C(=O)C(C)Sc2nc(-c3ccccc3)cc(C(F)(F)F)n2)CC1 (centres undefined),-7% (active)
13,O=C(CN1C(=O)C2(SCC(=O)N2c2ccc(F)c(F)c2)c2ccccc21)Nc1cccc(Cl)c1 (centres undefined),68% (inactive)
14,CCOC(=O)c1ccc(NC(=O)CC2C(=O)N(c3ccccc3)C(=O)N2Cc2ccc(C)cc2)cc1 (centres undefined),58% (inactive)
15,COc1ccc(N2CC(NC(=O)c3ccco3)CC2=O)cc1OC (centres undefined),68% (inactive)
16,CCN(Cc1ccccc1)C(c1cccnc1)c1nnnn1Cc1ccccc1 (centres undefined),106% (inactive)
17,C=Cc1ccc(Cn2c(=O)cc(C)c3c(C)nn(C)c32)cc1,0% (active)
18,COCCn1c(SCC(=O)Nc2cc(Cl)ccc2OC)nc2c([nH]c3ccccc32)c1=O,132% (inactive)
19,COC(=O)CSc1nc2cc(OC)c(OC)cc2cc1C,110% (inactive)
20,CC(=O)N1CCN(C(=O)C(=O)Nc2c3c(nn2-c2ccc(Cl)cc2)CSC3)CC1,-3% (active)
21,CCc1cccc(C)c1NC(=O)C(CC)Sc1nncn2c1cc1occc12 (centres undefined),78% (inactive)
22,Cc1cn2c(=O)cc(COC(=O)c3cccc(NC(=O)c4ccc(C(C)(C)C)cc4)c3)nc2s1,101% (inactive)
23,CC(C)CN(CC(C)C)CC(O)Cn1cc(/C=C/C(=O)c2ccccc2)c2ccccc21 (centres undefined),40% (inactive)

row,Compound,survival
1,Cc1ccc(S(=O)(=O)N(CC(=O)N2CCC(C(N)=O)CC2)c2ccccc2F)cc1,98% (inactive)
2,COc1ccc(CCNC(=O)c2ccc3nc(Cc4ccccc4)oc3c2)cc1OC,124% (inactive)
3,COc1ccc(C2C(C(=O)Nc3ccc(C)cc3C)=C(C)Nc3nc4ccccc4n32)c(OC)c1 (centres undefined),65% (inactive)
4,Cc1nnc(N(Cc2ccco2)C(=O)c2cccc(C#N)c2)s1,108% (inactive)
5,CCN(C(=O)Cn1c(=O)oc2cc(Cl)ccc21)c1cccc(C(F)(F)F)c1,83% (inactive)
6,CCOc1ccc(C(=O)Nc2cccc(C(=O)OCc3cc(=O)n4cc(C)sc4n3)c2)cc1,81% (inactive)
7,Cc1ccc(C(=O)/C=C/c2cn(CC(O)CN3CCc4ccccc43)c3ccccc23)cc1 (centres undefined),76% (inactive)
8,CCCc1nnc(NC(=O)Cc2coc3ccc(C(C)C)cc23)s1,99% (inactive)
9,CCOC(=O)c1c(C)oc2nc(C)nc(Nc3ccc(C)c(Cl)c3)c12,80% (inactive)
10,CCN(CC)CCCNC(=O)c1c(C)oc2ncnc(N3CCOCC3)c12,136% (inactive)
11,CCC(Oc1ccccc1)C(=O)Nc1cc(-c2cccc(C)c2)nn1-c1ccccc1 (centres undefined),89% (inactive)
12,CCOC(=O)c1ccc(NC(=O)c2cc3sccc3n2Cc2ccc(Cl)cc2)cc1,87% (inactive)
13,CCOC(=O)c1c(C)n(-c2ccccc2)c2ccc(OC(=O)COc3ccc(Cl)cc3)cc12,78% (inactive)
14,O=C(NCc1ccccc1)c1ccc(NC(=O)c2nsc3ccccc23)cc1,55% (inactive)
15,Cc1ccc2nc(N3CCN(c4ccccc4)CC3)c3nnnn3c2c1,78% (inactive)
16,CC(C)OCCCn1c(SCC(=O)c2ccccc2)nc2c(sc3ccccc32)c1=O,72% (inactive)
17,CC(C)(C)OC(=O)N1CCC(c2nnc(SCc3ccccc3F)o2)CC1,73% (inactive)
18,CN(C)c1ccc(CNC(=O)c2ccc3nc(CCc4ccccc4)oc3c2)cc1,78% (inactive)
19,COc1ccccc1OC(C)C(=O)Nc1cccc(-c2nc3ccccc3s2)c1 (centres undefined),29% (inactive)
20,Cc1cccc(C)c1-n1ncc(C(=O)NCCN2CCN(C)CC2)c1C1CCN(C(=O)OC(C)(C)C)CC1,0% (active)
